PubChem BioAssay (Tox21)
Where “and” joins values, the source holds several entries; their conditions need not be identical. Identical values can stand only once. Inconclusive results are not listed. Where a call stands in place of a potency, no number is given. Calls of active or inactive are those of the source. Unless noted, calls come from the whole dose curve; as a rule, active = well fitted curve in the direction sought with a large enough effect in the repeat runs; inconclusive = weak or mixed curves; inactive = no such curve, though single readings can be large; an effect the other way counts as inactive or inconclusive.

What was measured:
[1] = target: Aryl hydrocarbon receptor (Homo sapiens) (UniProt P35869); assay: qHTS assay to identify small molecule that activate the aryl hydrocarbon receptor (AhR) signaling pathway (AID 743085); note: nearly all actives have a fitted effect of over 15% in size; note: potency is the fitted concentration of half-maximal effect;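 for activation: HG2L7.5c1 human HepG2 liver cells with stably integrated DRE-driven firefly reporter; series mostly up to about 70 µM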
How it was run: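 Measured in HG2L7.5c1 cells: CellTiter-Fluor signal (30 min incubation, 37C) for viability, then luciferase luminescence (30 min, room temperature). Compound contact time was 24 h at 37C, following a 5 h pre-incubation.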

[2] = qHTS assay to identify small molecule that activate the aryl hydrocarbon receptor (AhR) signaling pathway - cell viability counter screen (AID 743086);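 note: HepG2 liver cells carrying the AhR DRE luciferase reporter; series mostly up to about 70 µM; nearly all actives have a fitted effect of over 45% in size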
How it was run: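 HepG2-AhR-luc (HG2L7.5c1) cells, 4000/well, were preincubated 5 h at 37C, exposed to compound in qHTS format for 24 hr at 37C, then given CellTiter-Fluor for 30 min; viability was read as fluorescence in the reporter wells.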

[3] = target: Peroxisome proliferator-activated receptor gamma (Homo sapiens) (UniProt P37231); assay: qHTS assay to identify small molecule agonists of the peroxisome proliferator-activated receptor gamma (PPARg) signaling pathway (AID 743094; active = well fitted activation curve with a large enough effect in the signal ratio in the repeat runs, not every such curve was filed as active; the % refers to the signal ratio)
How it was run: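 Cell-based bla reporter, HEK293H background, PPARg-driven UAS. Pre-incubation 5 h, 37C, 5% CO2. Compound 17 h, 37C. Substrate 1 h RT; fluorescence.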

[4] = target: Peroxisome proliferator-activated receptor gamma (Homo sapiens) (UniProt P37231); assay: qHTS assay to identify small molecule antagonists of the peroxisome proliferator-activated receptor gamma (PPARg) signaling pathway (AID 743191; calls by dose curve; note: series mostly up to about 63 µM; nearly all actives have a fitted effect of over 30% in size)
How it was run: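 GeneBLAzer PPARg UAS-bla HEK293H cells carrying a UAS-driven beta-lactamase reporter were plated at 3000 cells/well, preincubated 5 h at 37C, then given compound for 17 h at 37C; LiveBLAzer B/G FRET substrate was read after 1 h at room temperature.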

[5] = qHTS assay to identify small molecule antagonists of the peroxisome proliferator-activated receptor gamma (PPARg) signaling pathway - cell viability counter screen (AID 743194); details: Potency: co-treated with 50 nM rosiglitazone; note: nearly all actives have a fitted effect of over 55% in size
How it was run: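 PPARg-UAS-bla HEK293H cells were plated, rested 5 h at 37 C, then treated with compounds plus rosiglitazone (50 nM final) for 17 h at 37 C; viability was then read by CellTiter-Glo luminescence after 30 min at room temperature.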

[6] = qHTS assay for small molecule agonists of the antioxidant response element (ARE) signaling pathway (AID 743202; active = well fitted activation curve with a large enough effect in the signal ratio in the repeat runs, not every such curve was filed as active; the % refers to the signal ratio)
How it was run: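 Steps: seed ARE-bla HepG2 cells (2,000/well); incubate 5 h at 37 C; add compounds by pin tool; incubate 16 h at 37 C; add FRET substrate; read fluorescence after 2 h at RT.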

[7] = qHTS assay for small molecule agonists of the antioxidant response element (ARE) signaling pathway - cell viability counter screen (AID 743203; calls by dose curve; note: nearly all actives have a fitted effect of over 55% in size)
How it was run: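 Measured in the same wells as the beta-lactamase ARE reporter, this read-out is CellTiter-Glo luminescence from HepG2 ARE-bla cells given compounds for 16 hrs.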

[8] = qHTS assay for small molecule activators of the heat shock response signaling pathway - cell viability counter screen (AID 743209); note: nearly all actives have a fitted effect of over 50% in size
How it was run: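 Same-well multiplex: after 2.5 h room-temperature incubation with LiveBLAzer B/G substrate and fluorescence reading, CellTiter-Glo reagent was added to HSE-bla HeLa cells that had received compound for 5 h at 37 C; luminescence read after 30 min.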

[9] = qHTS assay for small molecule activators of the heat shock response signaling pathway (AID 743210; active = well fitted activation curve with a large enough effect in the signal ratio in the repeat runs, with a control signal flat, not every such curve was filed as active; the % refers to the signal ratio;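 note: HeLa cells with beta-lactamase reporter driven by heat shock elements; series mostly up to about 63 µM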)
How it was run: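 Activation of heat shock element-controlled beta-lactamase expression is measured in HeLa cells by LiveBLAzer FRET fluorescence, with compound exposure lasting 5 h at 37 C and substrate loading 2.5 h at room temperature.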

[10] = qHTS assay to identify small molecule agonists of the peroxisome proliferator-activated receptor delta (PPARd) signaling pathway - cell viability counter screen (AID 743211); note: nearly all actives have a fitted effect of over 55% in size
How it was run: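 Following 5 h plating at 37 C and 5% CO2, PPARd UAS-bla HEK293H cells took up test compounds for 17 h. Viability was quantified by luminescence 30 min after CellTiter-Glo addition at room temperature.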

[11] = qHTS assay to identify small molecule antagonists of the peroxisome proliferator-activated receptor delta (PPARd) signaling pathway - cell viability counter screen (AID 743213); note: nearly all actives have a fitted effect of over 50% in size
How it was run: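 PPARd-bla HEK293H cells (3000/well) got compound plus 300 nM L165041 agonist for 17 h at 37 C. Viability in the same wells came from CellTiter-Glo luminescence after 30 min at room temperature.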

[12] = target: Peroxisome proliferator-activated receptor delta (Homo sapiens) (UniProt Q03181); assay: qHTS assay to identify small molecule antagonists of the peroxisome proliferator-activated receptor delta (PPARd) signaling pathway (AID 743215; active = well fitted inhibition curve with a large enough effect in the signal ratio in the repeat runs, not every such curve was filed as active; the % refers to the signal ratio;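 note: cells stimulated with agonist L165041 at 300 nM final during compound exposure; series mostly up to about 62 µM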)
How it was run: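 Fluorescence from cleaved LiveBLAzer B/G FRET substrate (2 h, room temperature) reports PPARd-driven beta-lactamase in HEK293H UAS-bla cells. Cells had been treated 17 h at 37 C with compound plus 300 nM final L165041.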

[13] = qHTS assay to identify small molecule agonists of the farnesoid-X-receptor (FXR) signaling pathway - cell viability counter screen (AID 743218); note: nearly all actives have a fitted effect of over 45% in size
How it was run: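 Readout: CellTiter-Glo luminescence, 30 min RT, multiplexed after the FXR-bla FRET reading. HEK 293T FXR-UAS-bla cells received compound 5 h post-plating and were incubated 16 h at 37 C.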

[14] = qHTS assay to identify small molecule antagonists of the farnesoid-X-receptor (FXR) signaling pathway - cell viability counter screen (AID 743221; active = well fitted cell-killing curve with a large enough effect in the repeat runs, not every such curve was filed as active; note: nearly all actives have a fitted effect of over 50% in size)
How it was run: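 Compound effects on cell number were measured as CellTiter-Glo luminescence in HEK 293T cells expressing FXR-UAS-bla, after 16 h at 37 C with 50 uM CDCA (final).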

[15] = qHTS assay to identify small molecule agonists of the vitamin D receptor (VDR) signaling pathway - cell viability counter screen (AID 743224); note: series mostly up to about 63 µM; nearly all actives have a fitted effect of over 50% in size
How it was run: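 In parallel with the bla FRET readout, cytotoxicity toward VDR-bla cells after 16 h compound exposure was assessed by CellTiter-Glo, with luminescence recorded after a 30 min room-temperature incubation.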

[16] = target: Peroxisome proliferator-activated receptor delta (Homo sapiens) (UniProt Q03181); assay: qHTS assay to identify small molecule agonists of the peroxisome proliferator-activated receptor delta (PPARd) signaling pathway (AID 743212; calls by dose curve)
How it was run: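 Cells expressing a UAS-driven beta-lactamase reporter (PPARd-bla HEK293H) were given test compounds after a 5 h settle and kept at 37 C. Reporter activity was then measured as FRET fluorescence using LiveBLAzer B/G substrate.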

[17] = target: Bile acid receptor (Homo sapiens) (UniProt Q96RI1); assay: qHTS assay to identify small molecule antagonists of the farnesoid-X-receptor (FXR) signaling pathway (AID 743217; active = well fitted inhibition curve with a large enough effect in the signal ratio in the repeat runs, not every such curve was filed as active; the % refers to the signal ratio)
How it was run: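 FRET fluorescence after 2 h room-temperature LiveBLAzer loading gives the readout. Prior step: FXR-bla HEK 293T cells, seeded and incubated 5 h, received test compounds plus 50 uM final CDCA for 16 h at 37 °C.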

[18] = target: Bile acid receptor (Homo sapiens) (UniProt Q96RI1); assay: qHTS assay to identify small molecule agonists of the farnesoid-X-receptor (FXR) signaling pathway (AID 743220; active = well fitted activation curve with a large enough effect in the signal ratio in the repeat runs, not every such curve was filed as active; the % refers to the signal ratio)
How it was run: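 FXR-UAS-bla HEK 293T cells carrying a UAS-driven beta-lactamase reporter were plated for 5 h at 37C/5% CO2, then exposed to DMSO-dissolved Tox21 10K compounds for 16 h at 37C. A LiveBLAzer B/G FRET substrate was loaded for 2 h at room temperature before fluorescence reading.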

[19] = target: Vitamin D3 receptor (Homo sapiens) (UniProt P11473); assay: qHTS assay to identify small molecule agonists of the vitamin D receptor (VDR) signaling pathway (AID 743222; calls by dose curve)
How it was run: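 Following 4 h attachment at 37C, VDR-bla cells (2,000 per well) received DMSO-dissolved compounds or controls. After 16 h incubation, LiveBLAzer B/G FRET substrate was added and fluorescence read 2 h later at room temperature.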

[20] = target: Vitamin D3 receptor (Homo sapiens) (UniProt P11473); assay: qHTS assay to identify small molecule antagonists of the vitamin D receptor (VDR) signaling pathway (AID 743223; active = well fitted inhibition curve with a large enough effect in the signal ratio in the repeat runs, not every such curve was filed as active; the % refers to the signal ratio)
How it was run: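 Beta-lactamase activity in VDR-bla cells is measured by FRET substrate fluorescence (2 h, room temperature) after cells spend 16 h at 37C with test compound and 3 nM final 1alpha,25-dihydroxyvitamin D3.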

Peroxisome proliferator-activated receptor gamma (Homo sapiens), sequence (P37231 whole entry, looked up): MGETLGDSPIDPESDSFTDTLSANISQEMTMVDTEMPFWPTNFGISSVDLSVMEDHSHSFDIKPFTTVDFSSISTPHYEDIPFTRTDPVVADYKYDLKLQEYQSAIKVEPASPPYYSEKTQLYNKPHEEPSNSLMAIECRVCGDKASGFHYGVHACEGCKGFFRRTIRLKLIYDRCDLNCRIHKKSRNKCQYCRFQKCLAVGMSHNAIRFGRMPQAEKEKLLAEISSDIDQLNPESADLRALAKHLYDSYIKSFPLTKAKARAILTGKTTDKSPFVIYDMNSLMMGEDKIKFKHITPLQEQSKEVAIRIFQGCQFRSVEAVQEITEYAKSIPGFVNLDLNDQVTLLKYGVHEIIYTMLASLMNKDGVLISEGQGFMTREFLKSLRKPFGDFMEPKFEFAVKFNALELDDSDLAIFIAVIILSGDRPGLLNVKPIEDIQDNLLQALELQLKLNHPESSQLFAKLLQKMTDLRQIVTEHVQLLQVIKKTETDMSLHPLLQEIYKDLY
Peroxisome proliferator-activated receptor delta (Homo sapiens), sequence (Q03181 whole entry, looked up): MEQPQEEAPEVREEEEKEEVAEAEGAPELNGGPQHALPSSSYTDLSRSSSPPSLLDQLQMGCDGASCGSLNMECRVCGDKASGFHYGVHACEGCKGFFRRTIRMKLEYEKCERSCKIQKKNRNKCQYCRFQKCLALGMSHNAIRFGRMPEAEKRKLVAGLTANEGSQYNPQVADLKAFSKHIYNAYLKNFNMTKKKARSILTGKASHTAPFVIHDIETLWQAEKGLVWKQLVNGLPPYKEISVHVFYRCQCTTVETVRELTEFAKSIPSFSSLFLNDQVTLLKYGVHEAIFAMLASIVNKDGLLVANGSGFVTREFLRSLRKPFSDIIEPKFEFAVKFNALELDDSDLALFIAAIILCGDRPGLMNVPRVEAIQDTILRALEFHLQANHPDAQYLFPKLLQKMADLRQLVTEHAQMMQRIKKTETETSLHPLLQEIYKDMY
Vitamin D3 receptor (Homo sapiens), sequence (P11473 whole entry, looked up): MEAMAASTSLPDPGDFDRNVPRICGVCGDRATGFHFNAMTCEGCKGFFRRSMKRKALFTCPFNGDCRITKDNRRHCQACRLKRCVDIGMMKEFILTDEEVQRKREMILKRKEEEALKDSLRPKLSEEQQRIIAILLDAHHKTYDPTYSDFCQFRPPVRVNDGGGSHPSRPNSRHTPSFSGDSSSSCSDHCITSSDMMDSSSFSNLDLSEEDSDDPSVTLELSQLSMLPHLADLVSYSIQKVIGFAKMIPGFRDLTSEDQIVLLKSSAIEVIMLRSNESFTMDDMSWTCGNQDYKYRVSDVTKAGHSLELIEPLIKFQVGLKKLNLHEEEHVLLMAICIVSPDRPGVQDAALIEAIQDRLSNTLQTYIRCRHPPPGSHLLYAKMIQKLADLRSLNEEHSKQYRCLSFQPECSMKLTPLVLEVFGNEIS
Aryl hydrocarbon receptor (Homo sapiens), sequence (P35869 whole entry, looked up): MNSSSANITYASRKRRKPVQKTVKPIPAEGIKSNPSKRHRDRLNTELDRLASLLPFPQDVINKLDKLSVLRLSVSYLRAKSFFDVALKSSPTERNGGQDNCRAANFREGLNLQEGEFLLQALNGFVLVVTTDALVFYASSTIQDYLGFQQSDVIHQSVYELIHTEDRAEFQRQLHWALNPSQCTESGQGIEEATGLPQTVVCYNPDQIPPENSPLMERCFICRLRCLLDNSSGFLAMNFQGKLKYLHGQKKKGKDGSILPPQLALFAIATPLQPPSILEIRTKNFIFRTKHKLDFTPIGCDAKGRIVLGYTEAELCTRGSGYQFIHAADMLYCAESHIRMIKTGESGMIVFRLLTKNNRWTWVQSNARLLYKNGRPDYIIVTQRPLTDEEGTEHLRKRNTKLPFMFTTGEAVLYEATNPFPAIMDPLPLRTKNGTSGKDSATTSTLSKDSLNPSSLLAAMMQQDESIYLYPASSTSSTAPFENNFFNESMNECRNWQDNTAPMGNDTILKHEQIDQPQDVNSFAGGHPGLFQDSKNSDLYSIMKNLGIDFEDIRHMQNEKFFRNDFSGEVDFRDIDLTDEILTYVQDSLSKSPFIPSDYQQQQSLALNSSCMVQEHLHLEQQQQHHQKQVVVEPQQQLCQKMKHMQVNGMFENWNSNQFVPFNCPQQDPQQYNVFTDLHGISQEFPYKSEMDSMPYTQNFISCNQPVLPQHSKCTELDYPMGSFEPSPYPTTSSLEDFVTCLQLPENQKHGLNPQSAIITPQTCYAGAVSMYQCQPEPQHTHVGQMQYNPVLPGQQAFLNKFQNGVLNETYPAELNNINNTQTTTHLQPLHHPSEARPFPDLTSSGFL
Bile acid receptor (Homo sapiens), sequence (Q96RI1 whole entry, looked up): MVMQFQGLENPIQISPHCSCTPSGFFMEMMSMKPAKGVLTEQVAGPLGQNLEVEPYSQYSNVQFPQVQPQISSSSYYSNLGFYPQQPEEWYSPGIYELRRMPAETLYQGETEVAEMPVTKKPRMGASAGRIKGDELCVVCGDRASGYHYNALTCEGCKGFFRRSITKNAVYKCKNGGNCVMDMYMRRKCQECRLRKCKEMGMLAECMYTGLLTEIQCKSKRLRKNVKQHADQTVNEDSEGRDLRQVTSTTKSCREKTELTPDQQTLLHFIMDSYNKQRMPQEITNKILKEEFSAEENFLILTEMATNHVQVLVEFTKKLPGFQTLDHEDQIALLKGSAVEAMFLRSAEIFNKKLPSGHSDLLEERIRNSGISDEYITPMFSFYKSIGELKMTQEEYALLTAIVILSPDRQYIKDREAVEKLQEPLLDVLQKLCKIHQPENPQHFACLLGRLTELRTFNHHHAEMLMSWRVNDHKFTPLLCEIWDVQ

SMILES | Potency [1] | Potency [2] | Potency [3] | Potency [4] | Potency [5] | Potency [6] | Potency [7] | Potency [8] | Potency [9] | Potency [10] | Potency [11] | Potency [12] | Potency [13] | Potency [14] | Potency [15] | outcome [16] | Potency [17] | outcome [18] | outcome [19] | Potency [20]
C[C@H]1O[C@H](OC2[C@@H](O)[C@@H](O)C(O)[C@H](O)[C@H]2O)[C@@H](N)C[C@@H]1N=C(N)C(=O)O (stereo partly drawn) | inactive | inactive | inactive | inactive | inactive | inactive | inactive | inactive | inactive | inactive | inactive | inactive | inactive | inactive | inactive | – | – | – | – | –
CCCC1CCCCN1 (stereo not drawn) | inactive | inactive | inactive | inactive | inactive | inactive | inactive | inactive | inactive | inactive | inactive | inactive | inactive | inactive | – | – | – | – | – | –
C1CS1 | inactive | inactive | inactive | inactive | inactive | inactive | inactive | inactive | inactive | inactive | inactive | – | inactive | inactive | inactive | – | – | – | – | –
C[N+]1(CCF)[C@@H]2CC[C@H]1CC(OC(=O)C(O)(c1ccccc1)c1ccccc1)C2 (stereo partly drawn) | inactive | inactive | inactive | inactive | inactive | inactive | inactive | inactive | inactive | inactive | inactive | inactive | inactive | inactive | inactive | inactive | inactive | inactive | inactive | inactive
CCCCC(CC)COC(=O)c1c(Br)c(Br)c(Br)c(Br)c1C(=O)OCC(CC)CCCC (stereo not drawn) | inactive | inactive | inactive | inactive | inactive | inactive | inactive | inactive | inactive | inactive | inactive | inactive | inactive | inactive | – | inactive | inactive | inactive | inactive | inactive
CN1C(=O)CN=C(c2ccccc2)c2cc([N+](=O)[O-])ccc21 | inactive | inactive | inactive | inactive | – | inactive | inactive | inactive | inactive | inactive | inactive | inactive | inactive | inactive | inactive | inactive | – | – | – | –
NC(=S)c1c(Cl)cccc1Cl | inactive | inactive | inactive | inactive | – | inactive | inactive | inactive | inactive | inactive | inactive | inactive | inactive | inactive | inactive | inactive | – | – | – | –
CCCN(CCC)c1c([N+](=O)[O-])cc(C(C)C)cc1[N+](=O)[O-] | inactive | inactive | inactive | inactive | inactive | inactive | inactive | – | inactive | inactive | inactive | – | inactive | inactive | inactive | inactive | – | – | inactive | inactive
CCSCc1ccccc1OC(=O)NC | inactive | inactive | inactive | inactive | – | inactive | inactive | inactive | inactive | inactive | – | inactive | inactive | inactive | inactive | inactive | inactive | inactive | inactive | inactive
CCCCOC(=O)CCC(=O)OCCCC | inactive | inactive | inactive | inactive | inactive | inactive | inactive | – | inactive | inactive | inactive | – | inactive | inactive | inactive | inactive | – | – | – | –
O=C(O)C(Cl)(Cl)Br | inactive | inactive | inactive | inactive | – | inactive | inactive | inactive | inactive | inactive | – | – | inactive | inactive | inactive | inactive | inactive | inactive | inactive | inactive
CCNC(=O)NC(=O)/C(C#N)=N/OC | inactive | inactive | inactive | inactive | – | inactive | inactive | – | inactive | inactive | inactive | inactive | inactive | inactive | inactive | – | inactive | inactive | inactive | –
NCCc1cc(O)c(O)cc1O | inactive | inactive | inactive | inactive | inactive | – | inactive | inactive | inactive | inactive | inactive | inactive | inactive | inactive | – | – | – | – | inactive | inactive
Nc1cc(Cl)cc(C(=O)O)c1Cl | inactive | inactive | inactive | inactive | inactive | inactive | inactive | – | inactive | inactive | inactive | inactive | inactive | inactive | inactive | inactive | – | – | inactive | inactive
Nc1cccc2ccccc12 | 27.5 µM (active) and 27.3 µM (active) | inactive | inactive | inactive | inactive | inactive | inactive | – | inactive | inactive | inactive | inactive | inactive | inactive | inactive | inactive | – | – | – | –
CCCCC(CC)CO[N+](=O)[O-] (stereo not drawn) | inactive | inactive | inactive | inactive | inactive | – | inactive | – | inactive | inactive | inactive | – | inactive | inactive | inactive | inactive | – | – | inactive | –
C[N+](C)(C)CC1CO1 (stereo not drawn) | inactive | inactive | inactive | inactive | inactive | inactive | inactive | – | inactive | inactive | inactive | inactive | inactive | inactive | – | inactive | – | – | – | –
ClCc1ccccc1Cl | inactive | inactive | inactive | inactive | inactive | – | inactive | inactive | inactive | inactive | – | – | inactive | inactive | inactive | – | inactive | inactive | inactive | –
